Source: PubChem BioAssay (NCATS)
Results filed as inconclusive are left out. Calls of active or inactive are those of the source. The call rests on the fitted dose curve; in most records, active means well fitted curve in the direction sought with a large enough effect; inconclusive means small, poorly fitted or top-dose-only effect, or another doubt; inactive means no such curve, though single readings can be large; an effect the other way counts as inactive or inconclusive.

Assays:
HEK293 = assay: Cytotoxic Profiling of Annotated Libraries Using Quantitative High-Throughput Screening (AID 1296008); conditions: Five cell lines viability, CellTiter-Glo ATP luminescence, 48-72 h; max response: stronger effect = lower value; further: nearly all actives have a fitted effect of over 60% in size
Method in brief: (§1)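 Cells exposed to compounds for 48 or 72 hr at 37 degrees Celsius. Viability read as ATP-coupled luminescence with CellTiter-Glo after 10 min at room temperature.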

HaCat = assay: as above; conditions: Five cell lines viability, CellTiter-Glo ATP luminescence, 48-72 h; max response: stronger effect = lower value
Method in brief: as §1

KB-3-1 = assay: as above; conditions: Five cell lines viability, CellTiter-Glo ATP luminescence, 48-72 h; max response: stronger effect = lower value
Method in brief: as §1

C33A = assay: Primary qHTS to identify gynecologic anti-cancer compounds using libraries of approved drugs and bioactive compounds (AID 1345084); conditions: Gynecologic cancer cell panel viability, ATPlite luminescence, 48 h; series mostly up to 57.5 µM; further: nearly all actives have a fitted effect of over 55% in size
Method in brief: (§2)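 Cells, 1,000 per well, were allowed to settle for 16 h at 37 C before compound addition. Five concentrations were tested for 48 h, and viability was read by ATPlite luminescence after 15 min at room temperature.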

CAOV3 = assay: as above; conditions: Gynecologic cancer cell panel viability, ATPlite luminescence, 48 h; series mostly up to 57.5 µM
Method in brief: as §2

JEG-3 = assay: as above; conditions: Gynecologic cancer cell panel viability, ATPlite luminescence, 48 h; series mostly up to 57.5 µM
Method in brief: as §2

Es-2 = assay: as above; conditions: Gynecologic cancer cell panel viability, ATPlite luminescence, 48 h; series mostly up to 57.5 µM
Method in brief: as §2

Hek293T = assay: as above; conditions: Gynecologic cancer cell panel viability, ATPlite luminescence, 48 h, control line for the selectivity index; series mostly up to 57.5 µM
Method in brief: as §2

CASKI = assay: as above; conditions: Gynecologic cancer cell panel viability, ATPlite luminescence, 48 h; series mostly up to 57.5 µM
Method in brief: as §2

HeLa = assay: as above; conditions: Gynecologic cancer cell panel viability, ATPlite luminescence, 48 h; series mostly up to 57.5 µM
Method in brief: as §2
On the % scale 0 is the no-effect control and ±100 the full control effect; potency means the concentration at half of the fitted maximal effect.

CN(C)C/C=C/C(=O)Nc1cc2c(Nc3ccc(F)c(Cl)c3)ncnc2cc1OC1CCOC1 (centres undefined)
active: Potency (HEK293) 5.8 µM | Potency (HaCat) 0.517 µM | Potency (KB-3-1) 5.17 µM | Potency (C33A) 20 µM | Potency (CAOV3) 10 µM
inactive: Potency (JEG-3)

Cc1nc(NC(=O)N2CCCC2C(N)=O)sc1-c1csc(C(C)(C)C)n1 (centres undefined)
inactive: max response (HEK293) -25.9% | outcome (KB-3-1) | Potency (C33A) | Potency (CAOV3) | Potency (Es-2) | Potency (Hek293T) | Potency (JEG-3)
active: Potency (HaCat) 5.17 µM

CC(C)(C)Nc1nc(Nc2ccc(C(N)=O)cc2)cc(N)c1C#N
inactive: max response (HaCat) -5.65% | Potency (CAOV3) | Potency (Es-2) | Potency (JEG-3)
active: Potency (HEK293) 1.64 µM | Potency (KB-3-1) 5.8 µM | Potency (C33A) 25.1 µM

CCCC(=O)NCCc1csc(-c2ccc(Cl)cc2)n1
inactive: max response (HaCat) -70.2% | max response (KB-3-1) -24.2% | Potency (C33A) | Potency (CAOV3) | Potency (CASKI) | Potency (Es-2) | Potency (HeLa) | Potency (Hek293T) | Potency (JEG-3)
active: Potency (HEK293) 16.4 µM

COc1ccc(C2=N[C@@H](c3ccc(Cl)cc3)[C@@H](c3ccc(Cl)cc3)N2C(=O)N2CCNC(=O)C2)c(OC(C)C)c1
inactive: max response (HEK293) -29% | max response (HaCat) -13.8% | max response (KB-3-1) 6.36% | Potency (C33A) | Potency (CAOV3) | Potency (CASKI) | Potency (Es-2) | Potency (HeLa) | Potency (Hek293T) | Potency (JEG-3)

COc1cc(O)cc(C)c1C(=O)O[C@@H]1[C@H](O)[C@@H](CO)O[C@H]1n1ccc(=O)[nH]c1=O
active: Potency (HEK293) 5.63 µM
inactive: max response (HaCat) -4.84% | max response (KB-3-1) -16.4% | Potency (C33A) | Potency (CAOV3) | Potency (CASKI) | Potency (HeLa) | Potency (JEG-3)

CCC(Nc1ncnc2nc[nH]c12)c1nc2cccc(F)c2c(=O)n1-c1ccccc1 (centres undefined)
inactive: max response (HEK293) -7.81% | max response (HaCat) -6.65% | outcome (KB-3-1) | Potency (C33A) | Potency (CAOV3) | Potency (CASKI) | Potency (Es-2) | Potency (HeLa) | Potency (Hek293T) | Potency (JEG-3)

O=C1NC(=O)C(c2cn(-c3ccccc3)nc2-c2ccc(F)cc2)N1 (centres undefined)
active: Potency (HaCat) 16.4 µM
inactive: max response (HEK293) -6.53% | outcome (KB-3-1) | Potency (C33A) | Potency (CASKI) | Potency (Es-2) | Potency (HeLa) | Potency (Hek293T) | Potency (JEG-3)

C=C1C(=O)OC2/C=C(\CO)CC/C=C(\C=O)CC(OC(=O)CC(C)C)C12 (centres undefined)
inactive: max response (HaCat) -10.5% | max response (KB-3-1) -5.58% | Potency (C33A) | Potency (CASKI) | Potency (HeLa) | Potency (Hek293T) | Potency (JEG-3)
active: Potency (HEK293) 12.8 µM

C=C(C)C(=O)OC1C(OC(C)=O)/C(C=O)=C\CC/C(CO)=C/C2OC(=O)C(=C)C21 (centres undefined)
inactive: max response (HaCat) -6.21% | max response (KB-3-1) -25.3% | Potency (C33A) | Potency (CASKI) | Potency (HeLa) | Potency (JEG-3)
active: Potency (HEK293) 5.63 µM

Cc1cc(C(=O)N2Cc3cnn(C)c3Nc3ccccc32)ccc1CNC(=O)N1CCC[C@H]1C(=S)N1CCCN(C)CC1
inactive: max response (HEK293) -0.106% | max response (HaCat) -21.4% | max response (KB-3-1) 2.82% | Potency (C33A) | Potency (CAOV3) | Potency (Es-2) | Potency (HeLa) | Potency (Hek293T) | Potency (JEG-3)

COC(=O)Cc1cc2c(c([N+](=O)[O-])c1)N(C(=O)CC[C@H](N)C(=O)O)CC2
inactive: max response (HEK293) -4.25% | max response (HaCat) -29.1% | max response (KB-3-1) 7.29% | Potency (C33A) | Potency (CAOV3) | Potency (Es-2) | Potency (HeLa) | Potency (Hek293T) | Potency (JEG-3)

Cc1ccc(C(=O)Nc2noc3ccccc23)cc1
inactive: max response (HaCat) -29.9% | outcome (KB-3-1)
active: Potency (HEK293) 18.4 µM | Potency (CAOV3) 15.8 µM | Potency (CASKI) 22.4 µM | Potency (Es-2) 15.8 µM | Potency (HeLa) 22.4 µM | Potency (Hek293T) 15.8 µM

CN1CCC(Nc2nc(Nc3ccc(Oc4ccccc4)cc3)c3c(=O)[nH]cc(Br)c3n2)CC1
active: Potency (HEK293) 2.31 µM | Potency (HaCat) 4.11 µM | Potency (KB-3-1) 5.8 µM
inactive: Potency (C33A) | Potency (Hek293T) | Potency (JEG-3)

C=C(C)C(=O)O[C@H]1C[C@@](C)(O)C(=O)CC(O)/C(C)=C\[C@H]2OC(=O)C(=C)[C@H]12 (some centres undefined)
active: Potency (HEK293) 5.08 µM
inactive: max response (HaCat) -1.1% | outcome (KB-3-1) | Potency (C33A) | Potency (CAOV3) | Potency (CASKI) | Potency (HeLa) | Potency (Hek293T) | Potency (JEG-3)

COc1ccc(C(=O)Nc2ncc(-c3ccc(C(=O)O)cc3)s2)cc1
active: Potency (HEK293) 7.31 µM | Potency (HaCat) 5.8 µM | Potency (KB-3-1) 2.91 µM | Potency (CAOV3) 6.31 µM | Potency (CASKI) 17.8 µM | Potency (Es-2) 31.6 µM | Potency (HeLa) 7.08 µM | Potency (JEG-3) 15.8 µM

CC(C)(C)Nc1nc2cc(Cl)c(Cl)cc2nc1S(C)(=O)=O
active: Potency (HEK293) 4.11 µM | Potency (HaCat) 5.8 µM | Potency (KB-3-1) 13 µM | Potency (CASKI) 35.5 µM | Potency (Hek293T) 28.2 µM | Potency (JEG-3) 15.8 µM

CC[C@]1(O)CC2CN(CCc3c([nH]c4ccccc34)[C@@](C(=O)OC)(c3cc4c(cc3OC)N(C)[C@H]3[C@@](O)(C(=O)OC)[C@H](OC(C)=O)[C@]5(CC)C=CCN6CC[C@]43[C@@H]65)C2)C1 (some centres undefined)
inactive: max response (HaCat) 4.47%
active: Potency (HEK293) 0.0651 µM | Potency (KB-3-1) 0.0366 µM | Potency (CASKI) 1.12 µM | Potency (Es-2) 0.794 µM | Potency (HeLa) 0.708 µM
